# “And” between values parts separate entries of the source, which are not always exact repeats. Equal entries are not always repeated. Records with an inconclusive call do not appear. Entries that show only a call come without a potency. The source made the active and inactive calls. Unless noted, calls come from the whole dose curve; as a rule, active = well fitted curve in the direction sought with a large enough effect; inconclusive = small, poorly fitted or top-dose-only effect, or another doubt; inactive = no such curve, though single readings can be large; an effect the other way counts as inactive or inconclusive.
# Key:
# [1] = Validation of Assay for Modulators of Lamin A Splicing (AID 1459; active = well fitted curve in the direction sought with a large enough effect in the signal ratio; the % refers to the signal ratio;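 note: cells exposed to compound for two days before reading; ratio rise marks activators and ratio drop marks inhibitors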)
# Method in brief: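 Readout: ratio of GFP (500-530 nm) to RFP (575-640 nm) total object intensity by 488 nm laser-scanning cytometry after 48 hrs. Cells were HeLa S3 clones carrying lamin A-EGFP minigene plus DsRed2 viability reporter; vehicle 0.5% DMSO final.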
# [2] = target: DNA repair nuclease/redox regulator APEX1 (Homo sapiens) (UniProt P27695); test: qHTS Validation Assay for Inhibitors of the Human Apurinic/apyrimidinic Endonuclease 1 (APE1) (AID 1705; note: potency is the fitted concentration of half-maximal effect;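 for activity change, negative = inhibition: TAMRA fluorescence gain over two minutes as APE1 cuts a quenched THF abasic duplex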)
# Sequence of DNA repair nuclease/redox regulator APEX1 (Homo sapiens) (P27695 whole entry, looked up): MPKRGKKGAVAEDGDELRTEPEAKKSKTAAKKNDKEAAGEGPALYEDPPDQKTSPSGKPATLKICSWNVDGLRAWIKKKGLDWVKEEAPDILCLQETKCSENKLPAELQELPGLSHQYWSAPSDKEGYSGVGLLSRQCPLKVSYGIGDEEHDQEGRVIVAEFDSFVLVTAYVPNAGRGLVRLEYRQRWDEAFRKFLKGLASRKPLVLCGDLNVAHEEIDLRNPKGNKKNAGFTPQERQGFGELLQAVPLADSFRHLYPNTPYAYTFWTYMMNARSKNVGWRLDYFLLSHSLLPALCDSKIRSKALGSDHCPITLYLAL
# Method in brief: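 Read-out: TAMRA fluorescence (525 nm ex, 598 nm em) from cleavage of a quenched THF abasic-site duplex, 50 nM final; activity taken as intensity change between third and first of three reads 60 s apart.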
# [3] = target: Endonuclease 4 (Escherichia coli (strain K12)) (UniProt P0A6C1); test: Counterscreen for APE1 Inhibitors: qHTS Validation Assay for Inhibitors of Endonuclease IV (AID 1708); note: potency is the fitted concentration of half-maximal effect
# Method in brief: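 Incision of a double-stranded 50 nM TAMRA/BHQ-2 abasic substrate was followed kinetically (525/598 nm, reads every 60 s) after 15 min enzyme–compound preincubation with 2 nM EndoIV in pH 7.5 Tris buffer with MgCl2, DTT and Tween-20; concentration-response format.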
# [4] = qHTS for differential inhibitors of proliferation of Plasmodium falciparum line 7G8 (AID 1815);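 note: parasite growth measured after three days of incubation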; note: potency is the fitted concentration of half-maximal effect
# [5] = qHTS for differential inhibitors of proliferation of Plasmodium falciparum line GB4 (AID 1816); conditions: Potency: Plasmodium falciparum GB4 proliferation inhibition;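 note: parasite growth measured after 72 h incubation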; note: potency is the fitted concentration of half-maximal effect
# [6] = qHTS for differential inhibitors of proliferation of Plasmodium falciparum line 3D7 (AID 1876); note: potency is the fitted concentration of half-maximal effect
# [7] = qHTS for differential inhibitors of proliferation of Plasmodium falciparum line D10 (AID 1877);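 note: parasites grown with compound for 72 h before DNA staining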; note: potency is the fitted concentration of half-maximal effect
# [8] = qHTS for differential inhibitors of proliferation of Plasmodium falciparum line Dd2 (AID 1882); conditions: Potency: Plasmodium falciparum Dd2 proliferation inhibition; note: nearly all actives have a fitted effect of over 65% in size; note: potency is the fitted concentration of half-maximal effect
# Method in brief: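 SYBR Green DNA fluorescence (ex 485, em 535 nm) after overnight lysis quantifies parasite growth; compound exposure lasted 72 h at 37 C on infected red cells at 2.5% hematocrit, 0.3% parasitemia (final). Artemisinin 0.29 uM and vehicle wells define normalization.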
# [9] = qHTS for differential inhibitors of proliferation of Plasmodium falciparum line W2 (AID 1883); conditions: Potency: Plasmodium falciparum W2 proliferation inhibition;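 note: parasites grown with compound for 72 h before lysis and staining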
# [10] = qHTS for differential inhibitors of proliferation of Plasmodium falciparum line HB3 (AID 1886); conditions: Potency: Plasmodium falciparum HB3 proliferation inhibition;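 note: parasites grown with compound for 72 h before SYBR Green readout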; note: potency is the fitted concentration of half-maximal effect
# [11] = qHTS Assay for Modulators of Human Peripheral Myelin Protein 22 (PMP22) Expression/Activity (AID 1967; active = well fitted curve in the direction sought with a large enough effect in the signal ratio; the % refers to the signal ratio)
# Method in brief: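 Mouse MSC80 Schwann line, Pmp22 promoter–CBG68 reporter, EF-alpha–CBR internal control. 24h compound exposure, 37 °C/5% CO2, DMEM + 10% FBS. Readout: corrected green/red luminescence ratio, normalized to untreated cells; concentration-response curves fitted and classified.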
# [12] = target: Ferritin light chain (Equus caballus) (UniProt P02791); test: qHTS Validation Assay for Identification of Novel General Anesthetics (AID 2323)
# Sequence of Ferritin light chain (Equus caballus) (P02791 2-175 limits assumed): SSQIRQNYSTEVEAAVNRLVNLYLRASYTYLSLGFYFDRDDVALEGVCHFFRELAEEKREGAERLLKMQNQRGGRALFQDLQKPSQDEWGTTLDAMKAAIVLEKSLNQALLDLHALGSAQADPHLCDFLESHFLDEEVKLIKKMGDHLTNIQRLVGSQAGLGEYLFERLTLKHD
# Method in brief: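 10 uM horse-spleen apoferritin + 1-AMA (50% saturated, PBS); cpd pin-transferred, 10 min RT. Ex 380/Em 535 nm endpoint. Activity normalized between free 1-AMA and 1-AMA/apoferritin; 4-parameter Hill fit of concentration-response.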
# [13] = target: ATP-dependent DNA helicase Q1 (Homo sapiens) (UniProt P46063); test: qHTS Validation Assay for Inhibitors of RecQ-Like Dna Helicase 1 (RECQ1) (AID 2353); note: potency is the fitted concentration of half-maximal effect
# Sequence of ATP-dependent DNA helicase Q1 (Homo sapiens) (P46063 whole entry, looked up): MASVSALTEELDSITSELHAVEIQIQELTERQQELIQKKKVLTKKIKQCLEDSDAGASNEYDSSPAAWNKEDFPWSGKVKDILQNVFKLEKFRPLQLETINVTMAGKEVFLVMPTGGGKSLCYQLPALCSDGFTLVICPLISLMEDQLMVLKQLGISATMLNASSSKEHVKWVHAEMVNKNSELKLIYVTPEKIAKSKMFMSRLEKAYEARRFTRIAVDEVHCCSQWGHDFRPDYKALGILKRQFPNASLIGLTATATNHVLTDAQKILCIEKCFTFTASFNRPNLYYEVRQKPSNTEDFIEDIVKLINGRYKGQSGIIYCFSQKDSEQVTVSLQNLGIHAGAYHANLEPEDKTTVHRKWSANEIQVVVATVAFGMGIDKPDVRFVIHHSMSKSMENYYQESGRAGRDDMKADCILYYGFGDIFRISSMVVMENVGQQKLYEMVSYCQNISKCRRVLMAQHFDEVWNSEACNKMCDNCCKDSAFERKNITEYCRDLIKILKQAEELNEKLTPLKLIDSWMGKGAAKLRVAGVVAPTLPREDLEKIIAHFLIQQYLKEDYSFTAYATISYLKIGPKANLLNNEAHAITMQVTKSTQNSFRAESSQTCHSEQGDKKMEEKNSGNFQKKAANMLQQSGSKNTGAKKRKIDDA
# Method in brief: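 RECQ1T1 50 nM; forked duplex (20 bp + 30-nt ss tails) 200 nM, ATP 2 mM final; pH 8.0, 2 mM MgCl2, 2.5 ug/ml poly(dI-dC); 15 min compound preincubation; discontinuous kinetic read over 2 h at RT.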
# [14] = Cytometric Cell-Based qHTS for Inhibitors of the mTORC1 Signaling Pathway in MEF (Tsc2-/-, p53-/-) Cells (AID 2660);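 note: Tsc2 and p53 null MEFs carrying empty vector with compound for 24 h; percent of cells above a phospho-rpS6 to PI ratio cutoff in each well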
# Method in brief: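 Readout: Alexa-488 phospho-rpS6 (Ser235/236) intensity divided by PI intensity, thresholded against 7.5 nM rapamycin wells and reported as % positive cells. PI cell count served as the viability measure. Compound exposure was 24 hrs at 37 degree Celsius.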
# [15] = High Content Imaging Cell-Based qHTS for Inhibitors of the mTORC1 Signaling Pathway in MEF (Tsc2-/-, p53-/-) Cells (AID 2666);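 note: percent of cells scored positive for phospho-rpS6 Ser235/236 immunostaining by imaging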
# Method in brief: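 Tsc2-/-, p53-/- MEFs (empty-vector stable) grown in DMEM + 10% FBS were exposed to compounds for 24 hrs at 37 degree Celsius, fixed, and stained with Alexa-488 anti-phospho-rpS6 Ser235/236 plus Hoechst. Imaging gave the percentage of positive cells per well.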
# [16] = High Content Imaging Cell-Based qHTS for Inhibitors of the mTORC1 Signaling Pathway in MEF Cells (AID 2667);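 note: Tsc2-/- p53-/- MEFs stably re-expressing wild-type Tsc2 exposed 24 h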
# Method in brief: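 Tsc2-/-, p53-/- MEFs stably re-expressing WT Tsc2, grown in DMEM + 10% FBS, were treated with compounds for 24 hrs at 37 degree Celsius, fixed, and stained with Alexa-488 phospho-rpS6 Ser235/236 antibody plus Hoechst; results given as % positive cells.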
# [17] = qHTS Assay for Lipid Storage Modulators (AID 1519; calls by dose curve); conditions: Drosophila S3 cells, BODIPY lipid droplet/cell ratio, laser cytometry, cells loaded with oleic acid
# Method in brief: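 Cells seeded at 5,000 per well were treated with compounds over a concentration series and loaded with oleic acid (400 uM, as added). Lipid droplet fluorescence (488 nm excitation, 500-530 nm channel) was read by laser-scanning cytometry and normalized to 20 uM Triacsin C.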
# [18] = Counterscreen for APE1 Inhibitors: Fluorescent Dye Displacement Validation Assay (AID 1707)
# Method in brief: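 Signal: ThO fluorescence (ex 480 nm/em 540 nm) on binding 50 nM dsDNA; displacement by test compound reduces it. Conditions: 250 nM dye, 50 mM Tris-HCl pH7.5, 2 mM MgCl2, 50mM NaCl, 0.01% Tween-20.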
# [19] = target: RecQ-like DNA helicase BLM (Homo sapiens) (UniProt P54132); test: qHTS Validation Assay for Inhibitors of Bloom's syndrome helicase (BLM) (AID 2364); note: potency is the fitted concentration of half-maximal effect
# Sequence of RecQ-like DNA helicase BLM (Homo sapiens) (P54132 whole entry, looked up): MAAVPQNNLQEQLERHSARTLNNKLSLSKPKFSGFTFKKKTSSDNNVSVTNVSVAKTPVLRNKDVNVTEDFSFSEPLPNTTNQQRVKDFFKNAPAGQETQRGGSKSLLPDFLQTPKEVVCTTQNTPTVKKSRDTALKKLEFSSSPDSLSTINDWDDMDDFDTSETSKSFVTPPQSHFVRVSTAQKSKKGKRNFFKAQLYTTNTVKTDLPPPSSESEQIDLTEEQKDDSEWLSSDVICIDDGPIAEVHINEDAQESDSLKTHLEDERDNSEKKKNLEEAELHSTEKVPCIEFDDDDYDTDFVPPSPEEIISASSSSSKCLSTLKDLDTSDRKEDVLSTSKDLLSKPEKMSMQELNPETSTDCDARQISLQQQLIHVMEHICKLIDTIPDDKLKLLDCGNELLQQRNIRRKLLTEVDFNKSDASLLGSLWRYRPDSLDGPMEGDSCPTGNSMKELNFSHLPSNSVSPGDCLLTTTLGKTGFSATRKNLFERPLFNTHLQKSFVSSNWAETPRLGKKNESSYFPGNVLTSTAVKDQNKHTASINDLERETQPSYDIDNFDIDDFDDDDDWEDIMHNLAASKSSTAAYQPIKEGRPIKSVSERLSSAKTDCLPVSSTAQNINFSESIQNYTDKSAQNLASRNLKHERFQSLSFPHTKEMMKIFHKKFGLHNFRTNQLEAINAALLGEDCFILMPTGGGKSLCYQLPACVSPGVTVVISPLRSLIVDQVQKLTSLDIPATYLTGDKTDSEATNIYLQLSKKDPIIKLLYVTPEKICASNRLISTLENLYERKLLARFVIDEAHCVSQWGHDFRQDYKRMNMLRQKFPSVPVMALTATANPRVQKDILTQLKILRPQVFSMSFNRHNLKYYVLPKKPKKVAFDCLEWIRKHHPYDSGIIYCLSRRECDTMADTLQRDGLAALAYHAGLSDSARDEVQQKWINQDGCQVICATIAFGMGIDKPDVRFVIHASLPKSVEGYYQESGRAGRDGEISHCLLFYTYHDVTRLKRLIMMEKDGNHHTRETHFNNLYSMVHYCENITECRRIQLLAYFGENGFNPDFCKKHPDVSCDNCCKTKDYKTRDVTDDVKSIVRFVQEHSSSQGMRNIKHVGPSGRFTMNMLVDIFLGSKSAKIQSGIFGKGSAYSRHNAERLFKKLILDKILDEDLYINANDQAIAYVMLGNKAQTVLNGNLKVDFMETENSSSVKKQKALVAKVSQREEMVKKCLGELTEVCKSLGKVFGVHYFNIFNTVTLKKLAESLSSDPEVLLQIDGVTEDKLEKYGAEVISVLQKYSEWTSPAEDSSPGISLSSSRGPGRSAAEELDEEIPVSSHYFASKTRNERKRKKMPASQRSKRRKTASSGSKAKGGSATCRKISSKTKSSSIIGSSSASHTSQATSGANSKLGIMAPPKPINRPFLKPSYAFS
# Method in brief: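 Forked 20-bp duplex substrate (200 nM, TAMRA/BHQ-2) plus 2 mM ATP added after 15 min compound preincubation with 50 nM enzyme, pH 8.0, poly(dI-dC) 2.5 ug/ml. Strand separation followed by fluorescence (525/598 nm) over 2 h, normalized to enzyme-free and DMSO controls.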
# [20] = qHTS Assay for Identification of Small Molecule Inducers of Hypoxia Response (AID 2120; active = well fitted curve in the direction sought with a large enough effect in the signal ratio, with a control signal flat, not every such curve was filed as active; the % refers to the signal ratio)
# Method in brief: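 Reporter induction read as the CCF4 blue/green (460nm/530nm) emission ratio after 2.5 h dye loading at room temperature. ME-180 HRE-beta-lactamase cells received titrated compounds for 17 h at 37 degrees Celsius; AC50 values derived.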
# [21] = measured here: cell count channel max response
# [22] = measured here: lipid channel max response
smiles,measurement,setting,value
NCCc1cnc[nH]1,outcome,[1],inactive
same,Potency,[2],inactive
same,Potency,[3],inactive
same,Potency,[4],inactive
same,Potency,[5],inactive
same,Potency,[6],inactive
same,Potency,[7],inactive
same,Potency,[8],inactive
same,Potency,[9],inactive
same,Potency,[10],inactive
same,Potency,[11],inactive
same,Potency,[12],inactive
same,Potency,[13],inactive
same,outcome,[14],inactive
same,Potency,[15],inactive
same,Potency,[16],inactive
O=C1c2c(O)ccc(O)c2C(=O)c2c(NCCNCCO)ccc(NCCNCCO)c21,"activity change, negative = inhibition",[17]; at 25.7 µM (top of the series),0.282% (inactive)
same,"activity change, negative = inhibition",[17]; at 57.5 µM (top of the series),-5.29% (inactive)
same,max response,[17]; [21],-20.6% and -20.2%
same,max response,[17]; [22],-20.7% and -20.9%
same,Potency,[2],2 µM (active)
same,Potency,[18],inactive
same,Potency,[3],2 µM (active)
same,Potency,[4],1.12 µM (active)
same,Potency,[5],1.41 µM (active)
same,Potency,[6],0.398 µM (active)
same,Potency,[7],1.58 µM (active)
same,Potency,[8],0.891 µM (active)
same,Potency,[10],0.708 µM (active)
same,Potency,[13],3.16 µM (active)
same,Potency,[19],20 µM (active)
same,outcome,[14],inactive
same,Potency,[15],inactive
same,Potency,[16],inactive
Nc1nnc(-c2cccc(Cl)c2Cl)c(N)n1,outcome,[1],inactive
same,"activity change, negative = inhibition",[17]; at 57.5 µM (top of the series),1.91% (inactive)
same,max response,[17]; [21],18.9%
same,max response,[17]; [22],20.6%
same,Potency,[2],inactive
same,Potency,[3],inactive
same,Potency,[4],inactive
same,Potency,[7],inactive
same,Potency,[8],inactive
same,Potency,[9],inactive
same,Potency,[10],inactive
same,Potency,[12],inactive
same,Potency,[13],inactive
same,outcome,[14],inactive
same,Potency,[15],inactive
same,Potency,[16],inactive
Nc1nc2c(ncn2COC(CO)CO)c(=O)[nH]1,"activity change, negative = inhibition",[17]; at 25.7 µM (top of the series),-0.899% (inactive)
same,"activity change, negative = inhibition",[17]; at 57.5 µM (top of the series),-0.373% (inactive)
same,max response,[17]; [21],0.439% and 44.9%
same,max response,[17]; [22],0.456% and 46.2%
same,Potency,[2],inactive
same,Potency,[18],inactive
same,Potency,[4],inactive
same,Potency,[5],inactive
same,Potency,[6],inactive
same,Potency,[7],inactive
same,Potency,[8],inactive
same,Potency,[9],inactive
same,Potency,[10],inactive
same,Potency,[13],inactive
same,outcome,[14],inactive
same,Potency,[15],inactive
same,Potency,[16],inactive
CC(=O)OCC(CCn1cnc2cnc(N)nc21)COC(C)=O,"activity change, negative = inhibition",[17]; at 57.5 µM (top of the series),8.16% (inactive)
same,max response,[17]; [21],10.2%
same,max response,[17]; [22],23.5%
N[C@@H](Cc1c[nH]c2ccc(O)cc12)C(=O)O,outcome,[1],inactive
same,Potency,[2],inactive
same,Potency,[18],inactive
same,Potency,[3],inactive
same,Potency,[4],inactive
same,Potency,[5],inactive
same,Potency,[6],inactive
same,Potency,[7],inactive
same,Potency,[8],inactive
same,Potency,[9],inactive
same,Potency,[10],inactive
same,outcome,[20],inactive
same,Potency,[13],inactive
same,outcome,[14],inactive
same,Potency,[15],inactive
NC(CO)C(=O)NNCc1ccc(O)c(O)c1O (stereo not drawn),outcome,[1],inactive
same,"activity change, negative = inhibition",[17]; at 57.5 µM (top of the series),13.3% (inactive)
same,max response,[17]; [21],25.8%
same,max response,[17]; [22],46.4%
same,Potency,[2],inactive
same,Potency,[3],inactive
same,Potency,[5],inactive
same,Potency,[6],inactive
same,Potency,[7],inactive
same,Potency,[8],inactive
same,Potency,[10],inactive
same,Potency,[13],inactive
same,Potency,[19],inactive
same,outcome,[14],inactive
same,Potency,[15],inactive
CS(=O)(=O)Nc1ccc([N+](=O)[O-])cc1Oc1ccccc1,"activity change, negative = inhibition",[17]; at 25.7 µM (top of the series),-1.76% (inactive)
same,"activity change, negative = inhibition",[17]; at 57.5 µM (top of the series),14.1% (inactive)
same,max response,[17]; [21],3.21% and 14.6%
same,max response,[17]; [22],2.41% and 33.1%
same,Potency,[2],39.8 µM (active)
same,Potency,[18],inactive
same,Potency,[3],inactive
same,Potency,[4],inactive
same,Potency,[6],inactive
same,Potency,[7],inactive
same,Potency,[8],inactive
same,Potency,[10],inactive
same,Potency,[12],inactive
same,Potency,[13],inactive
same,outcome,[14],inactive
same,Potency,[15],inactive
same,Potency,[16],inactive
